In PubChem BioAssay AID1159580 (chemical genetic matrix, 2015):
Where “and” joins values, the source holds several entries; their conditions need not be identical. Identical values can stand only once. Out of some 5,500 compounds screened, about 2,000 (36%) were called active. Another 18% or so got no clear call; they are omitted. Some of the results follow. A number with no mark means an inactive call. Rule as the data show it: active = normalized growth mostly below about 0.91 (no sharp cut-off); inconclusive = no clear call, values can overlap the other calls; inactive = mostly above about 0.92.

Experiment: chemical genetic growth profiling, strain panel (AID 1159580);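 also: tested at 20 µM; growth read once vehicle control cultures reached saturation at 30 °C; 1 = growth at the plate median or of vehicle wells; lower values mean less growth of the strain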
Settings: S. cerevisiae deletion strains, growth OD

## Nc1nc(N)c2nc(CNc3ccc(C(=O)NC(CCC(=O)O)C(=O)O)cc3)cnc2n1 (stereo not given)
Locus YAL013W, strain DEP1, hits give low values
  normalized growth: 1.03
Locus YAL021C, strain ccr4, hits give low values
  normalized growth: 0.925
Locus YAL026C, strain drs2, hits give low values
  normalized growth: 0.991
Locus YAL030W, strain snc1, hits give low values
  normalized growth: 0.989
Locus YAL040C, strain CLN3, hits give low values
  normalized growth: 0.994
Locus YBL061C, strain skt5, hits give low values
  normalized growth: 1
Locus YBR009C, strain hhf1, hits give low values
  normalized growth: 0.991
Locus YBR021W, strain FUR4, hits give low values
  normalized growth: 1.2 [resistant] (active)
Locus YBR023C, strain chs3, hits give low values
  normalized growth: 0.995
Locus YBR171W, strain sec66, hits give low values
  normalized growth: 1.01
Locus YBR229C, strain ROT2, hits give low values
  normalized growth: 1
Locus YBR231C, strain swc5, hits give low values
  normalized growth: 1.01
Locus YBR279W, strain paf1, hits give low values
  normalized growth: 1
Locus YCL011C, strain gbp2, hits give low values
  normalized growth: 0.983
Locus YCL016C, strain dcc1, hits give low values
  normalized growth: 0.975
Locus YCL029C, strain bik1, hits give low values
  normalized growth: 0.977
Locus YCL069W, strain vba3, hits give low values
  normalized growth: 0.996
Locus YCR088W, strain abp1, hits give low values
  normalized growth: 0.996
Locus YDL005C, strain med2, hits give low values
  normalized growth: 0.996
Locus YDL035C, strain GPR1, hits give low values
  normalized growth: 1.03
Locus YDL040C, strain nat1, hits give low values
  normalized growth: 1
Locus YDL074C, strain BRE1, hits give low values
  normalized growth: 0.993
Locus YDL101C, strain DUN1, hits give low values
  normalized growth: 0.996
Locus YDL134C, strain PPH21, hits give low values
  normalized growth: 1.02
Locus YDL185W, strain tfp1, hits give low values
  normalized growth: 0.961
Locus YDL192W, strain arf1, hits give low values
  normalized growth: 1
Locus YDR001C, strain nth1, hits give low values
  normalized growth: 0.987
Locus YDR069C, strain doa4, hits give low values
  normalized growth: 0.985
Locus YDR101C, strain arx1, hits give low values
  normalized growth: 0.982
Locus YDR137W, strain rgp1, hits give low values
  normalized growth: 0.985
Locus YDR150W, strain NUM1, hits give low values
  normalized growth: 1
Locus YDR159W, strain sac3, hits give low values
  normalized growth: 1.05
Locus YDR162C, strain NBP2, hits give low values
  normalized growth: 0.993
Locus YDR195W, strain ref2
  normalized growth: 0.961
Locus YDR297W, strain sur2, hits give low values
  normalized growth: 1
Locus YDR318W, strain mcm21, hits give low values
  normalized growth: 1
Locus YDR334W, strain swr1, hits give low values
  normalized growth: 0.985
Locus YDR335W, strain msn5, hits give low values
  normalized growth: 0.977
Locus YDR363W, strain ESC2, hits give low values
  normalized growth: 1
Locus YDR388W, hits give low values
  normalized growth: 0.994
Locus YDR392W, strain spt3, hits give low values
  normalized growth: 0.94
Locus YDR502C, strain sam2, hits give low values
  normalized growth: 1
Locus YEL003W, strain gim4, hits give low values
  normalized growth: 1
Locus YEL037C, strain rad23, hits give low values
  normalized growth: 0.989
Locus YEL061C, strain CIN8 (second series), hits give low values
  normalized growth: 0.996
Locus YEL061C, strain CIN8, hits give low values
  normalized growth: 0.994
Locus YER002W, strain NOP16, hits give low values
  normalized growth: 0.993
Locus YER015W, strain faa2, hits give low values
  normalized growth: 0.994
Locus YER016W, strain bim1, hits give low values
  normalized growth: 0.998
Locus YER110C, hits give low values
  normalized growth: 0.981
Locus YER111C, strain swi4, hits give low values
  normalized growth: 0.995
Locus YER155C, strain BEM2 (second series), hits give low values
  normalized growth: 1.05
Locus YER155C, strain BEM2, hits give low values
  normalized growth: 0.987
Locus YER167W, strain BCK2, hits give low values
  normalized growth: 1
Locus YFR010W, strain ubp6, hits give low values
  normalized growth: 0.982
Locus YGL078C, strain dbp3, hits give low values
  normalized growth: 0.999
Locus YGL086W, strain mad1, hits give low values
  normalized growth: 0.994
Locus YGL167C, strain pmr1, hits give low values
  normalized growth: 0.974
Locus YGL173C, strain kem1, hits give low values
  normalized growth: 1.01
Locus YGL227W, strain vid30, hits give low values
  normalized growth: 1
Locus YGL240W, strain doc1, hits give low values
  normalized growth: 1.03
Locus YGL248W, strain PDE1, hits give low values
  normalized growth: 1
Locus YGL253W, strain hxk2, hits give low values
  normalized growth: 1.01
Locus YGR078C, strain PAC10, hits give low values
  normalized growth: 1.02 and 0.965
Locus YGR135W, strain pre9, hits give low values
  normalized growth: 0.998
Locus YGR252W, strain gcn5, hits give low values
  normalized growth: 1.14
Locus YHR013C, strain ard1, hits give low values
  normalized growth: 0.971
Locus YHR027C, strain rpn1, hits give low values
  normalized growth: 0.982
Locus YHR030C, strain SLT2, hits give low values
  normalized growth: 0.99
Locus YHR079C, strain IRE1 (second series), hits give low values
  normalized growth: 0.978
Locus YHR094C, strain hxt1, hits give low values
  normalized growth: 0.991
Locus YHR129C, strain ARP1, hits give low values
  normalized growth: 1
Locus YHR142W, strain chs7, hits give low values
  normalized growth: 0.965
Locus YHR200W, strain rpn10, hits give low values
  normalized growth: 0.992
Locus YIL066C, strain RNR3, hits give low values
  normalized growth: 1
Locus YIL073C, strain SPO22, hits give low values
  normalized growth: 0.946
Locus YIL125W, strain kgd1, hits give low values
  normalized growth: 0.993
Locus YIR030C, strain dcg1, hits give low values
  normalized growth: 0.988
Locus YJL092W, strain hpr5, hits give low values
  normalized growth: 0.983
Locus YJL095W, strain BCK1 (second series), hits give low values
  normalized growth: 0.985
Locus YJL095W, strain BCK1, hits give low values
  normalized growth: 0.984
Locus YJL115W, strain asf1, hits give low values
  normalized growth: 0.962
Locus YJL129C, strain trk1, hits give low values
  normalized growth: 0.998
Locus YJL134W, strain LCB3, hits give low values
  normalized growth: 0.988
Locus YJL154C, strain vps35, hits give low values
  normalized growth: 0.99
Locus YJL164C, strain tpk1, hits give low values
  normalized growth: 0.964
Locus YJL166W, strain qcr8, hits give low values
  normalized growth: 1.02
Locus YJL168C, strain set2, hits give low values
  normalized growth: 0.998
Locus YJL187C, strain SWE1 (second series), hits give low values
  normalized growth: 0.992
Locus YJR043C, strain POL32, hits give low values
  normalized growth: 1.04
